ATXN2 expr inh = Primary qHTS for Inhibitors of ATXN expression; HEK-293 ATXN2-luciferase reporter, luminescence, 24 h; Potency, µM (top dose mostly 57 µM), usual class: inhibitors; hit rate 0.72% among 360,000; further: nearly all actives have a fitted effect of over 55% in size
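ATXN2-luciferase reporter cells (luciferase flanked by upstream and downstream ATXN2 gene portions) were treated 24 h at 37 °C with compounds at up to 57 uM. SteadyGlo luminescence gave expression; GF-AFC fluorescence gave viability.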
USP2a block = qHTS Assay for Inhibitors of Ubiquitin-specific Protease USP2a Using CHOP2 as the Reporter | Ubiquitin carboxyl-terminal hydrolase 2 (Homo sapiens), O75604 | USP2 core, Ub-CHOP2 coupled fluorogenic reporter, 485/531 | Potency, µM (titrated, usually from 38.3 µM), hits mostly inhibitors | hit rate 0.01% among 330,000 | AID 463254, 2010
Target sequence (O75604 whole entry, looked up): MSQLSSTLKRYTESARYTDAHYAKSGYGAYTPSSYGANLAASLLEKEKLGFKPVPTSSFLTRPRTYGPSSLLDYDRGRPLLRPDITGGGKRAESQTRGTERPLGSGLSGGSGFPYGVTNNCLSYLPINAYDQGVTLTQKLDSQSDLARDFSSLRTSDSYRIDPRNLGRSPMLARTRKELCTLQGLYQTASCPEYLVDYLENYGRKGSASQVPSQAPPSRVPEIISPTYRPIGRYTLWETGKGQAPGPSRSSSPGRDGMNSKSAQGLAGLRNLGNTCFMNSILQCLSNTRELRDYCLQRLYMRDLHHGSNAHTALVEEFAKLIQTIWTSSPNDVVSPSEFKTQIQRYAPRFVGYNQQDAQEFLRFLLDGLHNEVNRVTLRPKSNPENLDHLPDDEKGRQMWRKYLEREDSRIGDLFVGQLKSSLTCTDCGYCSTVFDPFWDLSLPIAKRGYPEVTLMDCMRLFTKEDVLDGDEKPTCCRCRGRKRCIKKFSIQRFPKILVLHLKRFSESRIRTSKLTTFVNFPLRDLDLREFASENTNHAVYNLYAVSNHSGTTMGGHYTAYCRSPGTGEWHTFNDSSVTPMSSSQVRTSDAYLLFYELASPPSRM
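Cell-free coupled assay: 10nM USP2 core preincubated 30min RT with compound in Tris-HCl pH 8.0/CaCl2/CHAPS buffer, then 25nM Ub-CHOP2 and 25nM reporter substrate; fluorescence (Ex 485/Em 531) read after 60min RT, normalized to NEM inhibition, concentration-response curves fitted.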
IL-1B inflam inh = qHTS for Inhibitors of Inflammasome Signaling: IL-1-beta AlphaLISA Primary Screen. activity change, % at 57.5 µM. hit rate 4.7% among 360,000. THP-1 LPS/ATP IL-1B secretion, AlphaLISA, 16 h; hits give low values; in the data active means activity change below about -50%; inconclusive means mostly about -30% to -49%
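THP-1 cells pretreated 1 hr with compounds (up to 57.5 uM final), then stimulated with LPS (250 ng/mL final) plus ATP (1.25 mM final); secreted IL-1B measured by AlphaLISA after 16 hr, decreased signal indicating inhibition.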
ATXN viability = Viability Counterscreen for Primary qHTS for Inhibitors of ATXN expression. S2 cells (HEK-293 line with an ATXN2-luciferase reporter) viability, CellTiter-Fluor protease fluorescence, 24 h. Potency, µM (titrated, usually from 56.7 µM), hits mostly cytotoxic. hit rate 0.49% among 400,000. AID 651635, 2014; further: nearly all actives have a fitted effect of over 40% in size
USP1 inh = Inhibitors of USP1/UAF1: Primary Screen; AID 743255, 2014; hit rate 0.23% among 390,000; recombinant USP1/UAF1, Ub-Rhodamine cleavage fluorescence; Potency, µM (doses to about 57.1 µM), actives largely listed as inhibitors; further: nearly all actives have a fitted effect of over 60% in size
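USP1/UAF1 complex (1 nM) preincubated 15 min at room temperature with compound, then Ub-Rho substrate (150 nM final) added. Kinetic fluorescence at 480/540 nm over 6 reads at 60 s intervals; 50 mM HEPES pH 7.8, 0.5 mM EDTA, 0.1 mg/ml BSA, 1 mM TCEP, 0.01% Tween-20.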
Numbers stand for hits; i = inactive; ? = inconclusive; nt = not tested or not shown; [ ] = another dose, or the depositor's remark. Shown are actives, neighbours in structure and some others; about 4.8% of the full set was active somewhere. Unless noted, the call rests on the fitted dose curve; in most records, active means well fitted curve in the direction sought with a large enough effect; inconclusive means small, poorly fitted or top-dose-only effect, or another doubt; inactive means no such curve, though single readings can be large; an effect the other way counts as inactive or inconclusive.

SMILES | ATXN2 expr inh | USP2a block | IL-1B inflam inh | ATXN viability | USP1 inh
Cc1ccccc1NS(=O)(=O)c1ccc2[nH]cc(C(=O)N3CCCC3)c(=O)c2c1 | nt | nt | nt | nt | i
Cc1ccc(C(C)C)c(OCc2ccc(C(=O)N/N=C/c3cccc(O)c3O)cc2)c1 | 3µM | i | i | i | i
COc1cccc(CNCC(O)COc2ccc(C(=O)c3ccccc3)cc2)c1 (centres undefined) | i | i | i | i | i
N#CC1=C2SCN(Cc3ccccc3)CN2C(=O)CC1c1ccc2c(c1)OCO2 (centres undefined) | i | i | i | i | i
CCCN1C(=O)/C(=C/c2ccncc2)SC1=S | i | i | i | i | i
O=C(NCc1ccc(F)c(F)c1)c1ccc(-c2ccc(F)c(F)c2)c2ccoc12 | i | nt | ? | i | nt
CCCN(CC(=O)Nc1ccccc1C)C(=O)CCl | ? | i | -95 | ? | i
O=C(NCC(c1ccc2c(c1)OCO2)N1CCN(c2ccccc2)CC1)c1ccc(F)c(F)c1 (centres undefined) | i | nt | nt | ? | i
Cc1ccc(-n2c(CCc3ccccc3)nnc2SCC(=O)NCc2ccccc2)cc1C | i | i | -57 | i | ?
Cc1ccc(Cn2c(C(CO)Nc3nc(-c4ccc(F)cc4)cs3)nc3ccccc32)cc1 (centres undefined) | ? | nt | -69 | nt | i
COc1cc(CN2CCc3ccccc3C2)ccc1O | nt | i | -90 | 18µM | i
F[B-](F)(F)c1cc2cc(Br)ccc2s1 | i | nt | -62 | i | i
COc1cc(/C=C2\CC/C(=C\c3ccc(OCCO)c(OC)c3)C2=O)ccc1OCCO | i[11.3 µM] | i | -76.8 | i | ?
Cc1ccc(N(CC(=O)NC2CCCC2)C(=O)CCC(=O)Nc2nccs2)c(C)c1 | ? | i | -54 | i | i
CN(C)CCNc1ncnc2oc(-c3ccccc3)c(-c3ccccc3)c12 | ? | i | -70 | ? | i
COc1ccc(C)cc1NS(=O)(=O)c1ccc2c3c(cccc13)C(=O)N2 | 28µM | nt | nt | ? | i
O=C(Nc1cc(Cl)ccc1N1CCOCC1)c1ccc2c(c1)OCCO2 | i[11.3 µM] | i | -71 | i | i
Cc1cc(NS(=O)(=O)c2ccc(Nc3nc(-c4ccc(C)c(C)c4)cs3)cc2)no1 | i | ? | -56 | i | i
CCCc1nnc(NC(=O)CSc2nc3ccccc3[nH]2)s1 | i[11.3 µM] | i | -109.1 | i | i
Cc1ccc(OC(C)C(=O)OCC(=O)Nc2sccc2C(N)=O)cc1 (centres undefined) | i | i | i | i | i
O=C(Nc1cccc([N+](=O)[O-])c1)c1ccncc1 | i | i | i | i | i
Cc1cc(C)c2nc3sc(=Cc4ccc(-c5ccccc5C(=O)O)o4)c(=O)n3c2c1 | i | nt | i | i | nt
O=C(O)CCCCN1C(=O)/C(=C\c2ccc(OCc3ccccc3)c(OCc3ccccc3)c2)SC1=S | i | i | -93 | ? | i
NC(=O)c1ccsc1NC(=O)c1cccs1 | i | nt | i | i | i
O=S1(=O)N[C@@H](Cc2ccccc2)COc2cccc(N3CCN(Cc4ccccc4F)CC3)c21 | ? | nt | i | 28µM | nt
SMILES | ATXN2 expr inh | USP2a block | IL-1B inflam inh | ATXN viability | USP1 inh
Cc1cc(/C=C2/NC(=O)N(c3ccccc3)C2=O)c(C)n1-c1cccnc1 | nt | i | -83 | i | i
CSc1nc(C)cc(OCC(=O)N/N=C/c2ccccc2O)n1 | 14µM | i | i | i | i
NN(Cc1ccccc1)C(=S)Nc1ccc(Cl)c(Cl)c1 | i | i | -56 | i | i
COc1ccc(Cl)cc1NC(=O)Cn1c(=O)n(-c2ccc(C)cc2)c(=O)c2ccc(C(=O)NCc3ccccc3Cl)cc21 | i | nt | nt | i | i
NS(=O)(=O)c1ccc(Nc2nc(-c3ccc(F)cc3)cs2)cc1 | ? | i | -88 | i | i
NS(=O)(=O)c1ccc(CCNCc2cc(Br)ccc2OCc2ccccc2F)cc1 | i[11.3 µM] | i | nt | i | i
CC1CCN(c2nc3ccccn3c(=O)c2C=O)CC1 | i | i | i | i | i
COc1cc2c(cc1N)-c1ccc(N)cc1C2=O | nt | nt | -64 | ? | i
CC(=O)c1ccccc1OCc1ccc(S(=O)(=O)Cc2ccccc2)cc1 | i | i | -60 | ? | i
O=C(NCc1cccc(Br)c1)c1ccc(-n2cnc3cccnc32)cc1 | nt | nt | nt | nt | i
Nc1nc(Sc2ccc(C(F)(F)F)cc2[N+](=O)[O-])n[nH]1 | i | i | i | i | i
O=c1c2ccccc2sn1-c1ccc(F)cc1 | i | i | -109 | ? | i
COc1cc(/C=N/NC(=O)c2ccc3nc[nH]c3c2)cc(OC)c1OC(C)=O | nt | nt | i | i | i
COc1ccc(C=C2C(=O)c3ccccc3C2=O)cc1O | i | i | i | i | ?
CC(C)OC(=O)c1cc2c(OCC(O)CNC(C)(C)C)cccc2[nH]1 (centres undefined) | i | nt | nt | i | nt
COc1cc(/C=C(\C#N)c2nc3ccccc3[nH]2)ccc1OC(=O)c1ccco1 | i | i | -62 | i | i
COc1ccc(-n2c(-c3ccc(Br)cc3)c[n+]3c2CCCCC3)cc1 | ? | i | -78 | i | i
Cc1ccc(O)c(-c2cc(-c3ccccc3[N+](=O)[O-])[nH]n2)c1 | i | i | -87 | nt | i
Oc1cccc(/C=N\Nc2nncc(-c3ccccc3)n2)c1 | i | i | -62 | i | i
CC(C)(C)c1ccc(-c2csc(NNC3=NCCCCC3)n2)cc1 | ? | i | -61 | ? | i
CCOC(=O)/C(=N/Nc1ccccc1)N1CCCc2ccccc21 | i | i | i | i | i
N=c1n(CCO)c2ccccc2n1CCOc1ccccc1 | i | i | i | i | i
COCCCNCC1C(Oc2ccc(Cl)cc2)C(=O)N1c1ccccc1C (centres undefined) | i | i | -76 | i | i
Cc1nn(C)c(C)c1/C=C/C(=O)O | nt | i | i | ? | i
CCCOc1ccc(C(F)(F)F)cc1NS(=O)(=O)c1ccc(Cl)nc1 | ? | i | -65 | i | i
